Usually IC50 stands for the concentration at which inhibition is half-maximal.

Calls of active or inactive are those of the source.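 How the source made its calls: active means compound that blocked FSH-driven cAMP in FSH receptor cells, giving a fitted IC50; inactive means the rest.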

The source of these data is PubChem BioAssay AID504384 (National Center for Advancing Translational Sciences (NCATS), 2011).

The target of this experiment is Follicle-stimulating hormone receptor (Homo sapiens) (UniProt P23945). As to the kind of experiment: Counterscreen for antagonists of the thyroid stimulating hormone receptor: ELISA activity in a Follicle Stimulating Hormone receptor cell line. The following applies: HEK293-FSHR, FSH-induced cAMP ELISA chemiluminescence. The text has this: TSH is an alpha/beta heterodimeric glycoprotein hormone secreted from the anterior pituitary gland which belongs to the glycoprotein hormone family. The actions of TSH are mediated by a seven-transmembrane receptor, which upon TSH binding couples preferentially to the G-alpha (s) protein (Gs), resulting in activation of adenylate cyclase and increase in cyclic adenosine 3', 5' monophosphate (cAMP). The TSH receptor (THSR) is mainly expressed in thyroid follicular cells and regulates their growth and function. This cell based assay was conducted on a TSHR transfected HEK 293 cell line, measuring cAMP stimulation using antibody-based Homogeneous Time Resolved Fluorescence (HTRF). Our goal is to identify small molecules that will inhibit (antagonize) the thyroid-stimulating hormone receptor (TSHR), a member of the 7 transmembrane-spanning receptor (7TMR) family of cell surface receptors. TSHR-mediated hyperthyroidism is important in thyroid pathology. The development of small molecule antagonists of TSHR may lead to therapeutic approaches for TSHR-mediated hyperthyroidism caused by constitutively activating mutations or stimulating auto-antibodies associated with Graves' disease. Graves' disease is the leading cause of hyperthyroidism and is caused by autoantibodies that stimulate TSHR (TsAbs) causing thyroid growth and unregulated overproduction of thyroid hormones and existing treatments have liabilities (agranulocytosis). In addition, TSHRs are known to be expressed in multiple extrathyroidal tissues including bone, brain, kidney, testis, fat and cells of the immune system but the role of the TSHR in these tissues is not clear. Therefore, TSHR antagonists/inverse agonists could be used as probes of extrathyroidal TSHR function. Finally, TSHR inverse agonists, which are a subclass of antagonists that inhibit agonist-independent (or basal or constitutive) TSHR signaling, could be used to inhibit TSH-independent signaling in patients with recurrent or metastatic thyroid cancer who are receiving thyroid hormone to suppress TSH. In order to confirm specificity of the compounds to the TSHR, a confirmatory assay was conducted on a similar family member, the Follicle Stimulating Hormone (FSH) receptor, transfected into a HEK 293 cell line, using an orthogonal detection technology to measure cAMP stimulation: an ELISA based cAMP competition assay using cAMP-Screen Direct System (Applied Biosystems, Foster City, CA).
Follicle-stimulating hormone receptor (Homo sapiens), sequence (P23945 whole entry, looked up): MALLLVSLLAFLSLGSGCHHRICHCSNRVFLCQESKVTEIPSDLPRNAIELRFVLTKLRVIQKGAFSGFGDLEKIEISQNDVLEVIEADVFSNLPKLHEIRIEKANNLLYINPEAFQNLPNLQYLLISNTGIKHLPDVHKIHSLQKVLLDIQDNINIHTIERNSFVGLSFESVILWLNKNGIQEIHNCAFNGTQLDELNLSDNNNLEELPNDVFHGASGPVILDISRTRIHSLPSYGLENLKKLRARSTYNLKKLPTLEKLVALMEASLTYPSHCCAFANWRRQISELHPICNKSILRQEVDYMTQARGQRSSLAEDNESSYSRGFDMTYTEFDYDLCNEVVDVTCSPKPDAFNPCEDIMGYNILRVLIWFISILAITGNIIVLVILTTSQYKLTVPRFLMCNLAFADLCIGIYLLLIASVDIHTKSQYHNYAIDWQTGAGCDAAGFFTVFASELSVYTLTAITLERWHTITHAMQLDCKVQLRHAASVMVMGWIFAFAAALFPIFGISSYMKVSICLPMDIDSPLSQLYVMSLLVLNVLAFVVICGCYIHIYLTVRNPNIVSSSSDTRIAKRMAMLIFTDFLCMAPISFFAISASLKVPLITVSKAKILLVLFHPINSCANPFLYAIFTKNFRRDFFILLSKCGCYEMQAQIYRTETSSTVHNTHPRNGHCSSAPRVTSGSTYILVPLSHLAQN
Transiently transfected HEK-EM 293 cells or cells stably expressing FSHR were seeded into 96-well plates at a density of 7 x10^4 cells per well in DMEM containing 10% FBS. Cells were cultured for 24 h before incubation for 20 min in HBSS/10 mM HEPES (pH 7.4). To determine the effect of the compound on FSH induced FSHR activity, cells were incubated for 20 min with the compound in HBSS/HEPES without IBMX and subsequently for 40 min with bovine FSH (Sigma) and the compound in HBSS/HEPES supplemented with 1 mM IBMX at 37 C. The levels of cAMP in cells incubated in HBSS/HEPES without IBMX were subtracted in all experiments. After aspiration of the incubation medium, cells were lysed using lysis buffer of the cAMP-Screen Direct system (Applied Biosystems, Foster City, CA). The cAMP content of the cell lysate was determined using the method described in the manufacturer's protocol. The chemiluminescence signal was measured in a VICTOR3 V 1420 multilabel counter (PerkinElmer, Norwalk, CT). The potencies (EC50 and IC50) of the ligands were obtained from dose-response curves by data analysis with GraphPad Prism 4 for Windows.
In general terms: The purpose of a counterscreen is to sort out artefacts and off-target activity.
In the case of `Cc1cccc(C)c1OCc1cccc(C2Nc3ccccc3C(=O)N2Cc2ccco2)c1` (stereo unspecified), the IC50 is 8.2 µM (active).

On to `COc1ccc(C2Nc3ccccc3C(=O)N2Cc2ccco2)cc1COc1c(C)cccc1C` (stereo unspecified), for which the IC50 is 4.55 µM (active). As for `COc1ccc(C2Nc3ccccc3C(=O)N2Cc2cccnc2)cc1COc1c(C)cccc1C` (stereo unspecified), the concentration for half-maximal inhibition (IC50) was 32.7 µM (active).

For the compound `COc1ccc(C2Nc3ccccc3C(=O)N2Cc2ccco2)cc1COc1c(C)cc(NC(C)=O)cc1C` (stereo unspecified), the result was inactive.

Consider `CCc1cccc(CC)c1OCc1cc(C2Nc3ccccc3C(=O)N2Cc2ccco2)ccc1OC` (stereo unspecified), for which the compound was called inactive. Consider `COc1ccc(C2Nc3ccccc3C(=O)N2Cc2ccco2)cc1CSc1c(C)cccc1C` (stereo unspecified), for which the IC50 was 14.6 µM (active).
